WRN inhibitor: WRN helicase (human) inhibition; Q14191; WRN helicase unwinding, fluorescent forked duplex, kinetic; Potency, µM (top dose mostly 114 µM), without a hit: top-dose activity change, negative = inhibition, actives largely listed as inhibitors; 0.46% of 360,000 active; further: potency means the concentration at half of the fitted maximal effect; on the % scale 0 is the no-effect control and ±100 the full control effect; nearly all actives have a fitted effect of over 55% in size
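Screening of the MLSMR collection measured strand separation of a quenched forked DNA duplex (100 nM) by 20 nM WRN with 2 mM ATP, all final. Compounds were preincubated with enzyme 15 min at room temperature.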
Pol iota inh: DNA polymerase iota (human) inhibition. Pol iota fluorescent replication assay, 10 min. 1% of 390,000 active. Potency, µM (series often up to 115 µM), inactives show at the top dose activity, negative = inhibition, usual class: inhibitors. Q9UNA4. AID 588590; further: potency means the concentration at half of the fitted maximal effect
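Fluorescent replication assay read twice, at 0 min and 10 min after adding 50 nM (final) substrate. Enzyme (10 nM) and compounds were first incubated 15 min at room temperature; enzyme-free buffer wells were negative controls.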
Pol beta inh: inhibitors of human DNA polymerase beta | P06746 | Pol beta primer extension/strand displacement, fluorescence kinetic | Potency, µM (series often up to 114 µM), inactives show at the highest dose activity change, negative = inhibition, actives largely listed as inhibitors | 1.3% of 340,000 active | AID 485314; further: potency means the concentration at half of the fitted maximal effect; on the % scale 0 is the no-effect control and ±100 the full control effect
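Curves were derived by four-parameter Hill fits of normalized qHTS data. The kinetic fluorescent primer-extension read was taken at 0 and 10 min after 50 nM substrate, following a 15 min room-temperature preincubation of 10 nM enzyme with compounds.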
PI5P4Ka inh: PI5P4K alpha (human) kinase inhibition | P48426 | AID 652105 | max response, % | PI5P4Kalpha enzyme, ADP-Glo luminescence, 60 min; hits give low values | 1.2% of 330,000 active; active means max response of -50% or lower; inconclusive means between -30% and -50%; inactive means -30% or higher; further: value at the top dose of about 77 µM; on the % scale 0 is the no-effect control and ±100 the full control effect
Target sequence (P48426 whole entry, looked up): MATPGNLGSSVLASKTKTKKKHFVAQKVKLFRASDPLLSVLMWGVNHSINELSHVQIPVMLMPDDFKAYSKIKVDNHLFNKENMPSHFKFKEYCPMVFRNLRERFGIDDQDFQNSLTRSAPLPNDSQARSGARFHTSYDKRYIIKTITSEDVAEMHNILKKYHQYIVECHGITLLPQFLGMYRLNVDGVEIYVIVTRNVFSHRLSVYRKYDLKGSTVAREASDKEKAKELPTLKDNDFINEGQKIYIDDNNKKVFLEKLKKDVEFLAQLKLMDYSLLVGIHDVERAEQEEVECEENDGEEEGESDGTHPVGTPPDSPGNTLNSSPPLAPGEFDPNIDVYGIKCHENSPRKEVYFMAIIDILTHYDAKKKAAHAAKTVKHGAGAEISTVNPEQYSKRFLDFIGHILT
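PI5P4Kalpha ADP-Glo assay; 5 microM ATP final; 60 min RT reaction; HEPES pH 7.4/EGTA/CHAPS, 5% DMSO; controls lacking substrate or enzyme; luminescent end-point.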
Pol kappa inh: inhibitors of human DNA polymerase kappa; purified Pol kappa, fluorescent DNA synthesis assay, 10 min; Potency, µM (highest dose often 107 µM), inactives show at the top dose activity, negative = inhibition, actives largely listed as inhibitors; 0.53% of 400,000 active; Q9UBT6; further: potency means the concentration at half of the fitted maximal effect; on the % scale 0 is the no-effect control and ±100 the full control effect
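10 nM Pol kappa preincubated 15 min at room temperature with compounds, then reaction started with substrate at 50 nM final. Fluorescence read kinetically at 0 and 10 min; buffer-only wells served as negative control.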
Pol eta inh: DNA polymerase eta (human) inhibition. recombinant Pol eta, fluorescent DNA replication assay. 1.2% of 390,000 active. AID 588591. Q9Y253. Potency, µM (series often up to 114 µM), inactives show at the highest dose activity change, negative = inhibition, hits mostly inhibitors; further: potency means the concentration at half of the fitted maximal effect; on the % scale 0 is the no-effect control and ±100 the full control effect
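Pol eta (10 nM) was preincubated with compounds for 15 min at room temperature, after which fluorescent replication substrate (50 nM final) was added to start the reaction. Fluorescence was read kinetically at 0 and 10 min.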
Starred values were filed as active, the others as inactive; u = inconclusive; x = not tested or not shown; [ ] = dose if it differs, or a comment. Sampled rows, rich in hits. Any-hit rate of the full collection: about 2.8%. Unless noted, the call rests on the fitted dose curve; in most records, active means well fitted curve in the direction sought with a large enough effect; inconclusive means small, poorly fitted or top-dose-only effect, or another doubt; inactive means no such curve, though single readings can be large; an effect the other way counts as inactive or inconclusive.

SMILES	WRN inhibitor	Pol iota inh	Pol beta inh	PI5P4Ka inh	Pol kappa inh	Pol eta inh
CC1CCc2nc3ncn(Cc4ccc(Cl)cc4)c(=O)c3cc2C1 (centres undefined)	x	31.7%	9.9%	x	-3.3%[60.1 µM]	-13.1%
CCCCCCCCCCCCOC(=O)N1CCN(/[N+]([O-])=N/Oc2ccc([N+](=O)[O-])cc2[N+](C)=O)CC1	x	35.0%	x	x	2.7%	x
CCN1CCc2c(sc(NC(=O)CSc3ccccc3)c2-c2nc3ccccc3s2)C1	x	-9.4%	2.0%	x	-6.5%	-10.4%
O=C(/C=C/c1ccc2c(c1)OCO2)Nc1nc(-c2ccc(F)cc2F)cs1	x	x	22.4µM*	x	x	x
O=C(COc1ccccc1[N+](=O)[O-])N/N=C/C=C/c1ccco1	-6.3%	u	u	-24.4	-36.0%	u
N#C/C(=C\c1cccs1)C(=O)c1ccccc1	u	28.2µM*	u	-7.4	-11.7%	-17.1%
O=C(O)c1cc(N(Cc2ccccc2O)Cc2cc(O)ccc2O)ccc1O	x	x	x	x	11.2µM*	x
COc1cc(C(=O)Nc2nc(OC)c(-c3ccccc3)c(OC)n2)cc(OC)c1OC	-4.9%[57.1 µM]	u	44.7µM*	x	7.5%[60.1 µM]	-22.1%
Cc1ccc(C(=O)/C=C/C(=O)c2ccc(C)cc2)cc1	-33.7%	30.0%	3.4%	-52.7*	-7.4%	-20.9%
O=C(CSC(=S)N1CCCC1)N/N=C/c1c(O)[nH]c(=S)[nH]c1=O	0.1%	34.4%	x	-51.1*	-0.1%	-8.4%
CC(=O)c1ccccc1OCC(O)CN1CCN(CCN2C(=O)c3cccc4cccc(c34)C2=O)CC1 (centres undefined)	16.5%	22.5%	39.8µM*	3.2	-15.2%	-1.2%
CCn1c(SCC(=O)N/N=C/C=C/c2ccco2)nc2ccccc21	u	20µM*	22.4µM*	u	-48.9%	50.1µM*
COc1ccccc1OCC(=O)N/N=C(\C)c1ccc2ccccc2c1	-4.1%	x	x	-68.5*	x	1.1%
COc1ccc(N2CCN(C(=O)NC3CCCCC3)CC2)cc1	0.3%	89.1µM*	-2.0%	-8.0	-3.1%	u
CC(N=Cc1cccc(O)c1O)c1ccccc1 (centres undefined)	31.6µM*	8.91µM*	2.51µM*	x	12.6µM*	u
CCOc1ccccc1C(=O)NCC(=O)OCC(=O)c1ccc2c(c1)OCCO2	-17.3%	u	70.8µM*	0.2	-35.8%	3.3%
COc1ccc(NC(=O)CSc2nc(-c3cccs3)cc(C(F)(F)F)n2)cc1OC	x	-11.0%	-11.2%	x	-14.3%[60.1 µM]	2.9%
CC(C)(C)c1csc(NC(=O)Cc2cccs2)n1	-14.3%	72.0%	22.4µM*	u	-16.0%	-27.8%
O=C(CCN1C(=O)S/C(=C\c2cccs2)C1=O)Nc1nccs1	-4.3%	-12.9%	3.7%	0.0	2.9%	0.8%
CCC(=O)N1CCc2cc(Br)cc(S(=O)(=O)CCC(=O)Nc3cccc(Cl)c3)c21	x	7.0%	-22.4%	x	-11.9%	u
c1cn(-c2cc(-c3ccc4c(c3)OCO4)ncn2)cn1	x	x	x	x	25.1µM*	x
COc1cc(NS(=O)(=O)c2ccc(NC(=S)NC(=O)/C=C/c3ccc(F)cc3)cc2)ncn1	-7.7%	10.6%	14.6%	6.7	-20.8%	-12.8%
O=C(CSc1nc(=O)n2cc(Cl)ccc2n1)Nc1ccc2c(c1)OCO2	-29.4%	u	x	u	-42.1%	20µM*
CNC(=O)Cn1cc(S(=O)(=O)Cc2ccccc2F)c2ccccc21	x	22.5%	0.4%	x	-7.2%	-12.6%
COc1cc(NS(=O)(=O)c2ccc(NC(=S)NC(=O)c3sc4ccccc4c3Cl)cc2)ncn1	u	u	-22.9%	u	-13.5%	25.1µM*
SMILES	WRN inhibitor	Pol iota inh	Pol beta inh	PI5P4Ka inh	Pol kappa inh	Pol eta inh
COc1ccc(NC(=O)CC(C)=O)c(OC)c1	-1.2%	-28.4%	-0.1%	-64.4*	-1.2%	4.0%
CCOC(=O)c1cc(S(=O)(=O)N2CCN(c3ccccc3F)CC2)[nH]n1	x	-25.4%	0.5%	x	0.4%[60.1 µM]	-6.2%
CC1=C(C(=O)O)N2C(=O)C(NC(=O)c3nn(C)cc3Cl)C2SC1 (centres undefined)	6.7%	13.4%	28.4%	3.1	-11.1%	-29.2%
CC(C)Nc1nnc(SCc2cc(=O)n3ccsc3n2)s1	-7.3%	u	31.6µM*	-25.4	-18.4%	-16.7%
COc1ccc(C(=O)Nc2cc(-c3nc4ccccc4s3)ccc2OC)cc1	x	2.8%	29.2%	x	-5.2%	-17.1%
COc1ccc(-c2cc(-c3ccco3)[nH]c(=O)c2C#N)cc1OC	-8.2%	10µM*	u	-24.1	79.4µM*	56.2µM*
O=C(NCc1ccco1)c1cc2nc(-c3ccc4c(c3)OCO4)cc(C(F)(F)F)n2n1	-13.9%	-4.5%	79.4µM*	0.3	-29.7%	7.1%
Cc1cc(SCc2ccc([N+](=O)[O-])cc2)nc(=O)[nH]1	-6.2%[11.6 µM]	-1.2%	u	-58.9*	-13.9%	25.1µM*
CC(C)c1cccc(-c2ccc3c(c2)S(=O)(=O)c2cccc(C(=O)NCc4ccco4)c2C3=O)c1	-11.1%[11.6 µM]	u	x	-23.1	u	39.8µM*
Clc1ccc2c(Cl)cc[n+](CCC3CCCCC3)c2c1	x	-17.7%	x	x	-13.5%	x
O=C(CSc1nnc(-c2ccco2)n1Cc1ccccc1)c1ccccc1	-13.4%	1.9%	5.5%	1.5	-14.5%	u
COc1ccc(NC(=O)c2cc3c(s2)-c2c(C)cccc2OC3)cc1Cl	x	-1.7%	11.2µM*	x	-28.9%	u
Cc1cc(=O)[nH]c(/N=C(\N)Nc2cccc3ccccc23)n1	-32.5%	u	22.4µM*	2.9	-3.7%	u
O=C(Nc1ccccc1)c1cn(-c2ccccc2)nc1-c1ccccc1	x	-11.3%	-0.3%	x	-8.1%	-12.8%
COc1cc(/C=C2\SC(=S)N(NS(=O)(=O)c3ccccc3)C2=O)ccc1O	50.1µM*	31.6µM*	-40.0%	-60.6*	-13.9%	u
COc1ccc(C2C(C(=O)Nc3ccccc3OC)=C(C)Nc3ncnn32)cc1 (centres undefined)	-6.1%	3.2%	9.1%	0.1	-3.5%	-7.3%
O=C1Nc2ccc(I)cc2C1=Cc1cc(Br)c(O)c(Br)c1	x	44.7µM*	x	x	u	x
Cc1ccc(-c2noc(C3CC(=O)N(c4ccc5c(c4)OCCO5)C3)n2)cc1 (centres undefined)	x	11.8%	-28.3%	x	0.0%	-24.7%
COc1cccc(NS(=O)(=O)c2ccc3[nH]cc(C(=O)N4CCCC4)c(=O)c3c2)c1	x	-4.8%	u	x	-15.7%	-1.0%
COc1ccc(C(=O)CSc2nnc(-c3cc(C)on3)o2)cc1	-10.7%	-25.1%	11.2µM*	-24.9	-28.6%	-9.6%
Cc1ccc(-n2c(O)c(/C=N/Nc3ccc(S(=O)(=O)N4CCOCC4)cc3[N+](=O)[O-])c3ccccc3c2=O)c(C)c1	-34.7%[57.1 µM]	u	79.4µM*	u	-16.1%	44.7µM*
Cc1cccc(N2C(=O)/C(=C/c3cccnc3)SC2=S)c1	-2.0%	19.0%	0.6%	5.2	5.4%	-15.7%

Source: PubChem BioAssay (National Center for Advancing Translational Sciences (NCATS))
